Measurements from PubChem BioAssay.
The source made the active and inactive calls.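 How the source made its calls: active means inhibition at or above 50% relative to wild type and mutant plate controls; inactive means inhibition below 50%.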

Assay: loss of swimming-algae plug formation – whole organism, Chlamydomonas reinhardtii, WT vs cilia-less mutant, absorbance, 96-well, primary screen (AID 463189);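 further: 0% = wild type cc124 cells in DMSO and 100% = ciliumless bld1 mutant cells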
Details: Chlamydomonas reinhardtii gravitaxis, OD600 absorbance, 2 days; at 10 µM; stronger effect = higher value

SMILES	inhibition
O=C(O)CP(=O)(O)O	7.76% (inactive)
Cn1ccnc1	9.19% (inactive)
COc1ccc(CCCOc2cc(CCn3ccnc3)ccc2OC)cc1	1.24% (inactive)
O=c1[nH]c2cc(C(F)(F)F)ccc2n1-c1cc(C(F)(F)F)ccc1O	-0.852% (inactive)
NC(=O)c1cc[n+](CC2=C(C(=O)O)N3C(=O)[C@@H](NC(=O)[C@@H](c4ccccc4)S(=O)(=O)[O-])[C@H]3SC2)cc1	-6.94% (inactive)
CCC(=O)N1CCN(C(=O)c2ccccc2)CC1	0.644% (inactive)
O=C(NCCNCC(O)COc1ccc(O)cc1)N1CCOCC1 (stereo not drawn)	10.1% (inactive)
NC(N)=NC(=O)Cc1c(Cl)cccc1Cl	4.12% (inactive)
CCCNC(C)C(=O)Nc1ccccc1C (stereo not drawn)	6.52% (inactive)
COc1cc(CNC(=O)CCCCCCC(C)C)ccc1O	-1.4% (inactive)
CC#CCOC(=O)c1c(C)nc2sc3c(c2c1N)CCC(O)C3 (stereo not drawn)	11.7% (inactive)
CCN(CC)CCOC(=O)c1cc(Cl)c(N)cc1OC	2.34% (inactive)
Nc1nc(Nc2ccccc2)nc2c1ncn2[C@@H]1O[C@H](CO)[C@H](O)C1O (stereo partly drawn)	-1.98% (inactive)
CC(/C=C/c1cccc(Oc2ccc(F)cc2)c1)N(O)C(N)=O (stereo not drawn)	4.78% (inactive)
CN1CCN(C2Cc3ccccc3Sc3ccc(Cl)cc32)CC1 (stereo not drawn)	30.5% (inactive)
CCn1cc(C(=O)O)c(=O)c2ccc(Cc3ccccc3)nc21	6.19% (inactive)
CN=c1nc(-c2ccccc2)n(-c2ccccc2)s1	13% (inactive)
NC[C@H](O)c1ccc(O)c(O)c1	6.74% (inactive)
